Bioassay records: PubChem, National Center for Advancing Translational Sciences (NCATS)
The list is not random: actives were taken first. Their share in the collection is about 2.9%.
S2 tox: reduces viability in counter-screen for ATXN expression inhibitors; S2 cells (HEK-293 line with an ATXN2-luciferase reporter) viability, CellTiter-Fluor protease fluorescence, 24 h; Potency, µM (top dose mostly 56.7 µM), hits mostly cytotoxic; actives 0.49% (n = 400,000); AID 651635; further: nearly all actives have a fitted effect of over 40% in size
Nrf2 ARE act: activates Nrf2 signaling; AREc32 ARE-luciferase reporter (MCF7-derived line), luminescence, 24 h; actives 0.31% (n = 410,000); AID 624171; Potency, µM (top dose mostly 46.1 µM), actives largely listed as activators; further: nearly all actives have a fitted effect of over 65% in size
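Cells of the AREc32 ARE-luciferase line are plated in OPTI-MEM containing 5% FBS and left overnight at 37 deg C. Compounds are pinned in, incubation continues 24 hr, and firefly luciferase signal is then measured.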
A549 tox: kills or reduces viability of A549 cells in Nrf2 counter-screen | A549 ARE-Fluc cells, CellTiter-Fluor viability, 18-24 h | Potency, µM (top dose mostly 46 µM), most hits filed as inhibitors | actives 0.16% (n = 390,000) | AID 504648
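Cytotoxicity counterscreen: CellTiter-Fluor fluorescence was measured in A549 ARE_Fluc cells after 18-24 h of compound exposure in a concentration series. The subsequent BugLite luminescent read reports ARE-luciferase activity.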
ATXN2 expr inh: reduces ATXN2 reporter expression in HEK-293 cells | HEK-293 ATXN2-luciferase reporter, luminescence, 24 h | actives 0.72% (n = 360,000) | Potency, µM (series often up to 57 µM), usual class: inhibitors; further: nearly all actives have a fitted effect of over 55% in size
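ATXN2-luciferase reporter cells (luciferase flanked by upstream and downstream ATXN2 gene portions) were treated 24 h at 37 °C with compounds at up to 57 uM. SteadyGlo luminescence gave expression; GF-AFC fluorescence gave viability.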
Nrf2 block: inhibitors of Nrf2 signaling | A549 ARE-Fluc reporter, luciferase luminescence, 18-24 h | AID 504444 | Potency, µM (highest dose often 46 µM), hits mostly inhibitors | actives 2.1% (n = 360,000); further: nearly all actives have a fitted effect of over 60% in size
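Nrf2 activity is the BugLite luminescence, read 15 min after reagent at room temperature, following CellTiter-Fluor cytotoxicity readout (30 min, 37C). Compound titrations were applied for 18-24 h to 5000 A549 ARE_Fluc cells/well in 5% FBS OPTI-MEM.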
Numbers stand for hits; i = inactive; ? = inconclusive; nt = not tested or not shown; [ ] = remark or other dose. The call rests on the fitted dose curve; in most records, active means well fitted curve in the direction sought with a large enough effect; inconclusive means small, poorly fitted or top-dose-only effect, or another doubt; inactive means no such curve, though single readings can be large; an effect the other way counts as inactive or inconclusive.

SMILES	S2 tox	Nrf2 ARE act	A549 tox	ATXN2 expr inh	Nrf2 block
Cn1c(NCc2ccco2)nc2c1c(=O)n(Cc1ccc(Br)cc1)c(=O)n2C	i	i	i	i	?
Cc1ccccc1NC(=O)[C@H](CSCc1ccccc1)N1Cc2ccccc2C1=O	?	i	i	i	?
COc1ccc2c(Sc3ccc(C)cc3)c(C(=O)NCC(C)c3ccccc3)[nH]c2c1 (stereo not drawn)	i	i	i	i	?
Cc1cc(C(=O)Nc2nnc(C(F)(F)F)s2)cs1	i	8.91µM	i	i	i
COc1ccc(NS(=O)(=O)c2ccc3oc(SC)nc3c2)cc1	i	i	i	i	20.6µM
CCCC1C2CN(C(C)C)CC=C2C(C#N)=C(N)C1(C#N)C#N (stereo not drawn)	i	i	?	i	6.5µM
Cc1cccc(OCC(O)Cn2ccnc2C)c1 (stereo not drawn)	nt	i	i	nt	i
c1ccc(-c2nnc(-c3ccccc3)o2)cc1	i	4.5µM	i	i	nt
CCOc1cc(NC(=O)c2ccco2)c(OCC)cc1NC(=O)c1cc(OC)c(OC)c(OC)c1	i	i	i	i	18.4µM
O=C(N/N=C/c1ccccc1[N+](=O)[O-])c1ccc(COc2ccccc2-c2ccccc2)cc1	i	i	i	i	i
CCOc1ccccc1N1CC(c2nc3ccccc3n2CCCCOc2ccccc2)CC1=O (stereo not drawn)	i	i	?	i	?
COc1ccc([N+](=O)[O-])cc1NS(=O)(=O)c1ccc(C)cc1	?	i	i	nt	i
O=S(=O)(Nc1cccc2ccccc12)c1cccc2ccccc12	nt	nt	i	nt	18.4µM
COc1ccccc1NS(=O)(=O)c1cccc(-n2c(O)c(C=Nc3ccccc3C(=O)O)c3ccccc3c2=O)c1	20µM	i	i	i	?
N#C/C(=N\Nc1cccc(C(F)(F)F)c1)C(=O)c1csc(-c2cccnc2)n1	25µM	i	?	?	?
Cc1c(C(=O)Nc2ccc(Oc3ccccc3)cc2)sc2nc3n(c(=O)c12)CCC3	i	i	i	i	?
O=C(O)C(CO)N=Cc1c(O)c2ccccc2oc1=O (stereo not drawn)	i	i	?	i	6.51µM
CNCc1ccccc1Sc1cccc2ccccc12	i	i	i	i	i
COc1ccc(Cl)c(-c2cc(C(=O)Nc3ccc(C)c(NS(C)(=O)=O)c3)[nH]n2)c1	?	i	nt	?	nt
Cc1csc2ncnc(N3CCN(S(=O)(=O)c4cccc(C(F)(F)F)c4)CC3)c12	i	i	i	i	5.17µM
Cn1cnc(C(=O)NCc2ccc(CNC(=O)OC(C)(C)C)cc2)c1C(=O)NCc1ccc(CNC(=O)OC(C)(C)C)cc1	?	i	i	i	18µM
O=C1N/C(=N\N=C\c2cccnc2)SC1Cc1ccc(SC(F)F)cc1 (stereo not drawn)	?	i	i	13µM	16µM
Cn1nc(-c2ccc(OCC(=O)Nc3cccnc3)cc2)c2ccccc2c1=O	i	i	i	i	?
COc1cccc(C(C)NC(=O)Nc2ccccc2Cl)c1 (stereo not drawn)	i	i	i	i	10µM
COc1ccccc1-c1cc(C(=O)Nc2c(C)nn(Cc3ccc(Cl)cc3)c2C)no1	?	i	?	?	18µM
SMILES	S2 tox	Nrf2 ARE act	A549 tox	ATXN2 expr inh	Nrf2 block
CCC[C@H](NC(=O)C(C#N)=Cc1cccc(Br)n1)c1ccccc1	nt	nt	nt	10.9µM	nt
COc1cc(/C=C/C(=O)c2ccc3c(c2)OCCO3)cc(Br)c1OCC(=O)N(C)C	28µM	?	?	20µM	21µM
CCOc1ccc(CCNC(=O)c2nnn(CC(=O)Nc3ccc(OC)c(OC)c3)c2N)cc1OCC	i	i	i	i	i
COc1ccc(N/C=C2\C(=O)CCc3c2oc2cc(Cl)c(O)c(Cl)c32)cc1	?	7.1µM	i	nt	i
CCOC(=O)N=Nc1c2ccccc2c2nc3no[nH]c3nc12	nt	i	0.92µM	?	0.651µM
CC(NC(=O)C1CCOCC1)c1nnc2n1CCN(Cc1ccc3ccccc3c1)CC2 (stereo not drawn)	i	nt	nt	nt	nt
Cc1cc(N2CCN(S(=O)(=O)c3ccc(Cl)c(Cl)c3)CC2)c2ccccc2n1	i	i	i	i	23µM
O=C1CCC/C=C/C[C@@H](CC(=O)N(CCO)Cc2ccccc2)C(=O)NC[C@@H](c2ccccc2)O1	i	i	i	i	i
COc1cc(/C=C2\NC(=S)N(C)C2=O)ccc1OCc1cccc(F)c1	i	i	i	nt	i
COc1ccc(/C=C2/CCC(CN3CCOCC3)C2=O)cc1 (stereo not drawn)	?	?	i	6.7µM	i
CCN1C(=O)[C@H]2[C@@H](c3ccc(-c4ccccc4)cc3)N3CCC[C@@]3(C(=O)OC)[C@H]2C1=O	i	i	i	i	15µM
Cc1cc(C)c(NC(=O)COC(=O)c2cccc3c2C(=O)c2ccccc2C3=O)c(C)c1	i	i	i	i	16µM
CCN(CC)c1ccc2cc(-c3nc4ccccc4[nH]3)c(=O)oc2c1	nt	i	?	i	i
Cc1ccc(-c2nn(CC(=O)NCc3cc(-c4nn(C)c(=O)c5ccccc45)ccc3C)c(=O)c3ccccc23)cc1	12.6µM	i	i	11.2µM	?
Cc1ccc(NC(=O)Nc2nnc(-c3ccccc3)o2)cc1	i	i	i	i[11.3 µM]	i
CCCCC[C@H](C)N1C[C@H](COCc2ccccc2)Oc2cc(N3CC[C@@H](N(C)C)C3)ccc2S1(=O)=O	28µM	i	nt	?	nt
O=C(c1ccco1)N1CCN(c2nc(C3CC3)nc3c2nnn3Cc2ccccc2Cl)CC1	i	i	i	i	16µM
Cn1c(SCC(=O)NCC2CCCO2)nc2scc(-c3ccccc3)c2c1=O (stereo not drawn)	i	i	i	i	i
CC(=O)c1cccc(NS(=O)(=O)N(C)C)c1	i	i	i	i	nt
COc1ccc(Cc2c(-c3ccc(F)cc3)nc3ccc(Br)cn23)c(C)c1	i	i	nt	i	nt
CC(Oc1cc2oc(=O)c3c(c2cc1Cl)CCC3)C(=O)NCC1CCC(C(=O)O)CC1 (stereo not drawn)	i	i	i	i	i
CN(C)c1nc(NCc2ccccc2)nc(SCC(=O)Nc2ccccc2)n1	i	i	i	i	23.1µM
Cc1ccc(NC(=O)C2CCN(S(=O)(=O)c3cccs3)CC2)cc1C	i	i	i	i	26µM
COc1ccc(Oc2cc(Cl)nc(N)n2)cc1	i	i	i	i	i
COCCCNC(=O)C[C@H]1C[C@H](C(=O)N2CCCCC2)[C@@]2(CCc3ccccc3)c3[nH]c4cc(-c5ccco5)ccc4c3CCN2C1=O	?	i	i	i	23.1µM
